HTT aggregate – mutant huntingtin aggregation inhibition; PC12 HttQ103-GFP aggregates, Acumen cytometry, 40 h; Potency, µM (doses to about 46.1 µM), for inactives: at the top dose activity change, negative = inhibition, actives largely listed as inhibitors; 220,000 tested, 1.1% active; AID 1688; note: % is set by controls: 0 for no effect and ±100 for the full control effect; nearly all actives have a fitted effect of over 60% in size
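Aggregate formation scored by laser-scanning cytometer (488 excitation, 500–530 emission) in lysed PC12 cells expressing Q103-GFP after 100 nM tebufenozide induction; library tested in dose series, with ATPLite reagent added in the multiplex.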
Luc counter – blocks Kinase-Glo luciferase, a counter-screen artifact; Q27757; Kinase-Glo luciferase, ATP luminescence, 8 min; Potency, µM (series often up to 38.3 µM), for the others: at the highest dose activity change, negative = inhibition, most hits filed as inhibitors; 200,000 tested, 0.28% active; AID 1379; note: % is set by controls: 0 for no effect and ±100 for the full control effect; nearly all actives have a fitted effect of over 60% in size
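Recombinant Kinase-Glo luciferase, 10 uM ATP (linear range), luciferin; imidazole pH 7.2 / KCl / MgCl2 / Tween / BSA buffer; 8 min RT; luminescence.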
ALDH1A1 inh – ALDH1A1 (human) enzyme inhibition. P00352. Potency, µM (doses to about 75.3 µM), without a hit: at the top dose activity, negative = inhibition, usual class: inhibitors. Purified ALDH1A1, NADH fluorescence, propionaldehyde substrate. 220,000 tested, 7.3% active; active = well fitted inhibition curve with a large enough effect, not every such curve was filed as active; inconclusive = small, poorly fitted or top-dose-only effect, or another doubt; inactive = no such curve, though single readings can be large or run the other way;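 note: plate controls were no enzyme wells and a reference inhibitor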
HPGD inh – inhibitors of human 15-hydroxyprostaglandin dehydrogenase (HPGD); P15428; purified HPGD, NADH fluorescence kinetic, PGE2 substrate; Potency, µM, inactives show top-dose activity change, negative = inhibition, most hits filed as inhibitors; 150,000 tested, 4.3% active; active = well fitted inhibition curve with a large enough effect, not every such curve was filed as active; inconclusive = small, poorly fitted or top-dose-only effect, or another doubt; inactive = no such curve, though single readings can be large or run the other way; note: % is set by controls: 0 for no effect and ±100 for the full control effect
Target sequence (P15428 whole entry, looked up): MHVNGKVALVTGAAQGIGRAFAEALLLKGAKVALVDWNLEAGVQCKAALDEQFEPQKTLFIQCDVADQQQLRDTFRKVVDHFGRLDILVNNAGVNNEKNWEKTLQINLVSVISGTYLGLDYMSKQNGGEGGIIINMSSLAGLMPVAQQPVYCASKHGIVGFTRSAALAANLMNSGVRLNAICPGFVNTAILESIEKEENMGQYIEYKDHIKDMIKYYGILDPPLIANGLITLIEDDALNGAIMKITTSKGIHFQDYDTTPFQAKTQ
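NADH formation kinetics: reaction with 30 uM PGE2 and 1 mM NAD+ (final), 20 nM enzyme, Tris-HCl pH 8 with Tween 20, after 15 min compound preincubation at room temperature. Fluorescence change, last versus first of five reads.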
HTT cytoprotect – Huntington cell model cytoprotection by ATP luminescence; PC12 HTT-Q103 induced, cytoprotection, ATP luminescence, 40 h; Potency, µM (highest dose often 56.4 µM), inactives show cytoprotection (ATP increase), hits mostly activators; 230,000 tested, 0.14% active; note: % of control where 0% means no effect; nearly all actives have a fitted effect of over 45% in size
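Cells were plated at 1500 per well in phenol red-free DMEM with 5% equine and 5% calf serum. Tebufenozide (100 nM final) and compounds were added, then ATPlite reagent, and luminescence was read.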
Lamin A splicing – modulators of lamin A splicing; HeLa LMNA splicing GFP/RFP minigene ratio, 48 h; Potency, µM (top dose mostly 46.1 µM), for the others: at the highest dose ratio change, negative = inhibition, hits mostly inhibitors; 200,000 tested, 0.01% active; AID 1487; active = well fitted inhibition curve with a large enough effect in the signal ratio, with a control signal flat, not every such curve was filed as active; inconclusive = small, poorly fitted or top-dose-only effect, or effect the other way, or a change in a side signal; the % refers to the signal ratio; note: % is set by controls: 0 for no effect and ±100 for the full control effect
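S3 HeLa cells stably expressing lamin A-EGFP splicing minigene plus DsRed2, 600 cells/well, 48 h compound exposure at 37C. Laser-scanning cytometry; analysed as GFP (500-530 nm)/RFP (575-640 nm) total intensity ratio; 0.5% DMSO vehicle.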
Numbers without * were called inactive; ? = inconclusive; · = no result shown; [ ] = remark or other dose. Shown are actives, neighbours in structure and some others; about 9% of the full set was active somewhere. Unless noted, calls come from the whole dose curve; as a rule, active = well fitted curve in the direction sought with a large enough effect; inconclusive = small, poorly fitted or top-dose-only effect, or another doubt; inactive = no such curve, though single readings can be large; an effect the other way counts as inactive or inconclusive. Potency is the fitted concentration of half-maximal effect.

SMILES	HTT aggregate	Luc counter	ALDH1A1 inh	HPGD inh	HTT cytoprotect	Lamin A splicing
Cc1cc(/C=N/NC(=O)c2ccccn2)c(C)n1-c1cccc([N+](=O)[O-])c1	4%	-2%	?	·	-94%	14%[9.22 µM]
FC(F)Oc1ccc(/C=N/NC(=S)Nc2cc(C(F)(F)F)ccc2Cl)cc1	-2%	-1%	-3%	-5%	20%[10 µM]	6%
Cc1cc(C)c(C#N)c(SCC(=O)N2CCCCC2)n1	17%	-2%	13µM*	-27%	8%[10 µM]	2%
OCc1csc(=Nc2ccccc2)n1-c1ccccc1	-18%	-1%	4%	3%	-1%[4.97 µM]	-3%
COc1cccc(NC(=O)CCC(=O)NCc2ccco2)c1	-14%	-2%	-1%	-3%	-12%	11%
Cc1ccc2[nH]c(=O)c(CN(CC3CCCO3)C(=S)NCc3ccco3)cc2c1 (stereo not given)	?	-1%	?	-8%	14%[10 µM]	-6%
COc1ccc(Cl)cc1NS(=O)(=O)c1ccc(OC)c(OC)c1	-10%	4%	13µM*	-17%	-15%[10 µM]	-14%
O=C(Nc1cc(S(=O)(=O)Nc2ccc(Cl)cc2)ccc1O)c1ccc(S(=O)(=O)N2CCCCCC2)cc1	1%	-2%	3.2µM*	·	-9%[10 µM]	·
N#CCCN(C(=O)CO/N=C/c1cccc([N+](=O)[O-])c1)c1ccccc1	4%	-2%	25µM*	·	-12%	?
COc1cc(SC#N)ccc1N=Cc1c(C)[nH]n(-c2ccc(Cl)cc2)c1=O	27%	-18%	2.5µM*	-20%	-8%	8%
COc1ccc(C(=O)/C=C(\N)C(F)(F)F)c(O)c1	5%	-2%	8.9µM*	-14%	14%	8%
Cc1cc(S(=O)(=O)NCc2ccc(S(N)(=O)=O)cc2)c(C)s1	10%	·	-8%	·	16%	?
CSc1ccccc1NC(=S)Nc1ccccc1C(F)(F)F	2%	0%	6%	-1%	-8%	1%
O=C(NCCc1cccs1)C1CC(c2c(Cl)cccc2Cl)=NO1 (stereo not given)	?	2%	-1%	14µM*	-35%	14%
Cc1noc(C)c1S(=O)(=O)Nc1ccc(C(=O)N2CCCCC2)cc1	?	0%	-7%	32µM*	5%	9%
CC(=O)Nc1cccc(NC(=O)CSc2nc(C)c(C)c(C)c2C#N)c1	-2%	-4%	10µM*	?	1%	-13%
O=C(O)Cc1sc(-c2ccccc2Cl)nc1-c1ccccc1	-3%	-6%	?	·	-81%	4%[46 µM]
Cc1[nH]c(=O)[nH]c(=O)c1/C=N/NC(=O)CCCCCNC(=O)OC(C)(C)C	4%[9.22 µM]	·	6%	·	12%[10 µM]	·
Cc1nn(-c2cccc(C(=O)O)c2)c(C)c1Oc1ccccc1O	18%	-1%	13%	-16%	-8%[10 µM]	4%
C=CCNC(=O)c1oc2ccc(S(=O)(=O)N(CC)CC)cc2c1C	9%	-8%	20µM*	20µM*	-6%	-4%
COc1ccc(OC)c(NC=C2C(=O)OC(C)(C)OC2=O)c1	10%	-1%	0.18µM*	-18%	28%	-9%
CC1CCCC(C)N1C(=O)c1cc(-c2ccc(Cl)c(Cl)c2)on1 (stereo not given)	-28%	-2%	-19%	18µM*	-20%	10%
CCC(c1nnnn1CCc1ccccc1)N1CCN(C(=O)c2ccco2)CC1 (stereo not given)	31%	-1%	?	-11%	-8%[10 µM]	14%
COc1ccccc1C(=O)O/N=C(/C)c1ccc(N2C(=O)C3CCCCC3C2=O)cc1 (stereo not given)	11%	-5%	13µM*	25µM*	0%	6%
COc1ccccc1/C=C/C=N/n1c(-c2ccco2)n[nH]c1=S	-12%[9.22 µM]	·	?	·	-10%[10 µM]	·

Bioassay records deposited in PubChem BioAssay by National Center for Advancing Translational Sciences (NCATS).
